{"source": "paper PMC5540273", "about": "(PLoS ONE, 2017);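 note: KINOMEscan kinase panel screen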", "data": [{"tested_on": "SGK", "conditions": "concentration: 1 μM, replicates: in singlicate; n = 1", "units": {"%Inh": "%"}, "values": [{"compound": "[2H]C([2H])(c1cccc(C(F)(F)F)c1C)n1ccn2c(=O)nc(N3CCOCC3)cc12", "note": "[GSK2336394]", "%Inh": 0}, {"compound": "N#Cc1c(N2CCOCC2)sc(-c2ccn[nH]2)c1-c1ccc(Cl)cc1", "%Inh": 23}, {"compound": "CN(C1=C(c2ccccc2)C(=O)NC1=O)c1ccccc1", "note": "[SB-334860]", "%Inh": 0}, {"compound": "Cc1cn2c(=O)cc(N3CCOCC3)nc2n1Cc1cccc(Cl)c1Cl", "note": "[GSK2334006]", "%Inh": 0}, {"compound": "Fc1ccc(-c2ncn(CCCN3CCOCC3)c2-c2cccnc2)cc1", "note": "[SB-211743]", "%Inh": 39}, {"compound": "O=c1cc(N2CCOCC2)nc2n(Cc3cccc(F)c3)ccn12", "note": "[GSK2297430]", "%Inh": 0}, {"compound": "O=C(Nc1cccc(-c2nn3ncccc3c2-c2ccnc(Nc3cccc(C(F)(F)F)c3)n2)c1)c1c(F)cccc1F", "note": "[GSK299495]", "%Inh": 1}, {"compound": "Cc1c2ccc(N(C)c3ccnc(Nc4cccc(S(N)(=O)=O)c4)n3)cc2nn1Cc1ccccc1.Cl.Cl", "note": "[GW787226]", "%Inh": 0}, {"compound": "O=C(Nc1n[nH]c2cc(-c3cccc(F)c3)ccc12)C1CC1", "note": "[SB-735464]", "%Inh": 13}, {"compound": "CCCCCc1nc2c(N)ncnc2n1CCCCC", "note": "[SKF-97255]", "%Inh": 0}, {"compound": "Cc1ccc(C(=O)NCC(N)=O)cc1-n1c(C)cc(OCc2ccc(F)cc2F)c(Br)c1=O", "%Inh": 0}, {"compound": "NCC(NC(=O)c1cc(-c2cn[nH]c2)c(-c2ccnc3[nH]ccc23)s1)c1ccccc1.O=C(O)C(F)(F)F.O=C(O)C(F)(F)F", "note": "(stereo not drawn) [GSK1325775]", "%Inh": 74}, {"compound": "COc1ccc(Nc2nccc(N3CCC(NC(=O)Nc4cccc(C(C)=O)c4)C3)n2)cc1", "note": "(stereo not drawn) [GSK1379731]", "%Inh": 0}, {"compound": "COCCNC(=O)c1ccc(-c2cc(C(=O)NC3CC3)cc(F)c2C)cc1", "note": "[GW868318]", "%Inh": 36}, {"compound": "COC(=O)Nc1nc2cc(Oc3ccc(NC(=O)Nc4cc(F)ccc4F)cc3)ccc2[nH]1.Cl", "note": "[GW701424]", "%Inh": 2}, {"compound": "O=C(c1ccc(-c2cc(-c3c[nH]nc3-c3ccccn3)ccn2)cc1)N1CCOCC1", "note": "[GW812171]", "%Inh": 2}, {"compound": "NS(=O)(=O)c1cccc(-c2ccc3nccc(-c4cccc(S(N)(=O)=O)c4)c3c2)c1", "note": "[GW867253]", "%Inh": 9}, {"compound": "CN1c2ccc(CNc3ccc(F)cc3)cc2-c2c(cnn2C)S1(=O)=O", "%Inh": 0}, {"compound": "O=c1cc(N2CCOCC2)nc2n(Cc3cccc(C(F)(F)F)c3)ccn12", "note": "[GSK2297543]", "%Inh": 0}, {"compound": "Nc1nccc(-c2c(-c3ccc(F)cc3)ncn2C2CCN(CC(F)(F)F)CC2)n1", "note": "[SB-236560]", "%Inh": 25}, {"compound": "O=c1cc(N2CCOCC2)nc2n(Cc3cccc(Cl)c3Cl)c(C3CC3)nn12", "note": "[GSK2358994]", "%Inh": 30}, {"compound": "Fc1ccc(-c2ncn(CCCN3CCOCC3)c2-c2ccccn2)cc1", "note": "[SB-211742]", "%Inh": 0}, {"compound": "CC(C)Oc1ccc2c(-c3ccnc(Nc4ccc(N5CCN(C)CC5)cc4)n3)cnn2n1", "note": "[GW696155]", "%Inh": 88}, {"compound": "COc1ccc(COc2cc(-n3cnc4ccccc43)sc2C(N)=O)cc1", "note": "[GSK1024304]", "%Inh": 0}, {"compound": "C[C@@H](Oc1cc(-n2cnc3ccc(NC(=O)NC(C)(C)C)cc32)sc1C(N)=O)c1ccccc1Cl", "note": "[GSK346294]", "%Inh": 0}, {"compound": "Cl.Nc1ncnc2occ(-c3ccc(NC(=O)Nc4cc(C(F)(F)F)ccc4F)cc3)c12", "note": "[SB-707548]", "%Inh": 0}, {"compound": "COc1cc2c(cc1OCCN1CCN(C)CC1)ncc1c3ccc(C#N)cc3[nH]c21", "%Inh": 78}, {"compound": "O=C(NCCNc1ccnc(Nc2ccc(F)cc2)n1)Nc1ccccc1F", "note": "[GSK1379880]", "%Inh": 0}, {"compound": "O=C(NCCNc1ccnc(Nc2ccc(F)cc2)n1)c1cc2ccccc2s1", "note": "[GSK1379874]", "%Inh": 0}, {"compound": "COc1cc2ncn(-c3cc(OCc4sccc4Cl)c(C(N)=O)s3)c2cc1OC", "note": "[GSK448459]", "%Inh": 0}, {"compound": "Cc1cccc(-c2nc(-c3ccc(S(C)(=O)=O)cc3)sc2-c2ccncc2)c1", "%Inh": 0}, {"compound": "CCc1nc(-c2cccc(C)c2)c(-c2ccnc(NCc3ccccc3)c2)s1", "%Inh": 2}, {"compound": "c1ccc(-c2cc(-c3c[nH]nc3-c3ccccn3)ccn2)cc1", "note": "[GW576604]", "%Inh": 0}, {"compound": "COc1cc(Nc2nccc(N3CCC(NC(=O)c4cccc(NC(C)=O)c4)C3)n2)cc(OC)c1OC", "note": "(stereo not drawn) [GSK1379754]", "%Inh": 0}, {"compound": "Cn1ccc2ncnc(Oc3ccc(NC(=O)Nc4ccncc4)c(Cl)c3)c21", "%Inh": 0}, {"compound": "Cl.Oc1cccc(Nc2ccnc3cc(-c4ccncc4)ccc23)c1", "note": "[GW494601]", "%Inh": 12}]}, {"tested_on": "SIK2", "conditions": "concentration: 1 μM, replicates: in singlicate; n = 1", "units": {"%Inh": "%"}, "values": [{"compound": "[2H]C([2H])(c1cccc(C(F)(F)F)c1C)n1ccn2c(=O)nc(N3CCOCC3)cc12", "note": "[GSK2336394]", "%Inh": 0}, {"compound": "N#Cc1c(N2CCOCC2)sc(-c2ccn[nH]2)c1-c1ccc(Cl)cc1", "%Inh": 4}, {"compound": "CN(C1=C(c2ccccc2)C(=O)NC1=O)c1ccccc1", "note": "[SB-334860]", "%Inh": 5}, {"compound": "Cc1cn2c(=O)cc(N3CCOCC3)nc2n1Cc1cccc(Cl)c1Cl", "note": "[GSK2334006]", "%Inh": 3}, {"compound": "Fc1ccc(-c2ncn(CCCN3CCOCC3)c2-c2cccnc2)cc1", "note": "[SB-211743]", "%Inh": 5}, {"compound": "O=c1cc(N2CCOCC2)nc2n(Cc3cccc(F)c3)ccn12", "note": "[GSK2297430]", "%Inh": 2}, {"compound": "O=C(Nc1cccc(-c2nn3ncccc3c2-c2ccnc(Nc3cccc(C(F)(F)F)c3)n2)c1)c1c(F)cccc1F", "note": "[GSK299495]", "%Inh": 0}, {"compound": "Cc1c2ccc(N(C)c3ccnc(Nc4cccc(S(N)(=O)=O)c4)n3)cc2nn1Cc1ccccc1.Cl.Cl", "note": "[GW787226]", "%Inh": 42}, {"compound": "O=C(Nc1n[nH]c2cc(-c3cccc(F)c3)ccc12)C1CC1", "note": "[SB-735464]", "%Inh": 0}, {"compound": "CCCCCc1nc2c(N)ncnc2n1CCCCC", "note": "[SKF-97255]", "%Inh": 1}, {"compound": "Cc1ccc(C(=O)NCC(N)=O)cc1-n1c(C)cc(OCc2ccc(F)cc2F)c(Br)c1=O", "%Inh": 0}, {"compound": "NCC(NC(=O)c1cc(-c2cn[nH]c2)c(-c2ccnc3[nH]ccc23)s1)c1ccccc1.O=C(O)C(F)(F)F.O=C(O)C(F)(F)F", "note": "(stereo not drawn) [GSK1325775]", "%Inh": 0}, {"compound": "COc1ccc(Nc2nccc(N3CCC(NC(=O)Nc4cccc(C(C)=O)c4)C3)n2)cc1", "note": "(stereo not drawn) [GSK1379731]", "%Inh": 0}, {"compound": "COCCNC(=O)c1ccc(-c2cc(C(=O)NC3CC3)cc(F)c2C)cc1", "note": "[GW868318]", "%Inh": 0}, {"compound": "COC(=O)Nc1nc2cc(Oc3ccc(NC(=O)Nc4cc(F)ccc4F)cc3)ccc2[nH]1.Cl", "note": "[GW701424]", "%Inh": 0}, {"compound": "O=C(c1ccc(-c2cc(-c3c[nH]nc3-c3ccccn3)ccn2)cc1)N1CCOCC1", "note": "[GW812171]", "%Inh": 0}, {"compound": "NS(=O)(=O)c1cccc(-c2ccc3nccc(-c4cccc(S(N)(=O)=O)c4)c3c2)c1", "note": "[GW867253]", "%Inh": 1}, {"compound": "CN1c2ccc(CNc3ccc(F)cc3)cc2-c2c(cnn2C)S1(=O)=O", "%Inh": 0}, {"compound": "O=c1cc(N2CCOCC2)nc2n(Cc3cccc(C(F)(F)F)c3)ccn12", "note": "[GSK2297543]", "%Inh": 0}, {"compound": "Nc1nccc(-c2c(-c3ccc(F)cc3)ncn2C2CCN(CC(F)(F)F)CC2)n1", "note": "[SB-236560]", "%Inh": 0}, {"compound": "O=c1cc(N2CCOCC2)nc2n(Cc3cccc(Cl)c3Cl)c(C3CC3)nn12", "note": "[GSK2358994]", "%Inh": 0}, {"compound": "Fc1ccc(-c2ncn(CCCN3CCOCC3)c2-c2ccccn2)cc1", "note": "[SB-211742]", "%Inh": 0}, {"compound": "CC(C)Oc1ccc2c(-c3ccnc(Nc4ccc(N5CCN(C)CC5)cc4)n3)cnn2n1", "note": "[GW696155]", "%Inh": 83}, {"compound": "COc1ccc(COc2cc(-n3cnc4ccccc43)sc2C(N)=O)cc1", "note": "[GSK1024304]", "%Inh": 0}, {"compound": "C[C@@H](Oc1cc(-n2cnc3ccc(NC(=O)NC(C)(C)C)cc32)sc1C(N)=O)c1ccccc1Cl", "note": "[GSK346294]", "%Inh": 0}, {"compound": "Cl.Nc1ncnc2occ(-c3ccc(NC(=O)Nc4cc(C(F)(F)F)ccc4F)cc3)c12", "note": "[SB-707548]", "%Inh": 0}, {"compound": "COc1cc2c(cc1OCCN1CCN(C)CC1)ncc1c3ccc(C#N)cc3[nH]c21", "%Inh": 88}, {"compound": "O=C(NCCNc1ccnc(Nc2ccc(F)cc2)n1)Nc1ccccc1F", "note": "[GSK1379880]", "%Inh": 0}, {"compound": "O=C(NCCNc1ccnc(Nc2ccc(F)cc2)n1)c1cc2ccccc2s1", "note": "[GSK1379874]", "%Inh": 0}, {"compound": "COc1cc2ncn(-c3cc(OCc4sccc4Cl)c(C(N)=O)s3)c2cc1OC", "note": "[GSK448459]", "%Inh": 13}, {"compound": "Cc1cccc(-c2nc(-c3ccc(S(C)(=O)=O)cc3)sc2-c2ccncc2)c1", "%Inh": 0}, {"compound": "CCc1nc(-c2cccc(C)c2)c(-c2ccnc(NCc3ccccc3)c2)s1", "%Inh": 10}, {"compound": "c1ccc(-c2cc(-c3c[nH]nc3-c3ccccn3)ccn2)cc1", "note": "[GW576604]", "%Inh": 0}, {"compound": "COc1cc(Nc2nccc(N3CCC(NC(=O)c4cccc(NC(C)=O)c4)C3)n2)cc(OC)c1OC", "note": "(stereo not drawn) [GSK1379754]", "%Inh": 12}, {"compound": "Cn1ccc2ncnc(Oc3ccc(NC(=O)Nc4ccncc4)c(Cl)c3)c21", "%Inh": 0}, {"compound": "Cl.Oc1cccc(Nc2ccnc3cc(-c4ccncc4)ccc23)c1", "note": "[GW494601]", "%Inh": 69}]}]}
